Bioassay records as filed in PubChem BioAssay.
Hits are enriched below; roughly 2.9% of the tested compounds scored in any of these assays.
ADAM10 inh: ADAM10 inhibition, QFRET primary screen; inhibition, % at 7 µM; recombinant ADAM10, EDANS/DABCYL FRET peptide cleavage, 3 h; 370,000 compounds, 0.62% hits; O14672;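 active means inhibition above a per-campaign cutoff equal to the mean of compounds falling between control-based bounds plus 3 SD, cut at about 20% in these data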;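 further: 0% = DMSO wells while the 100% control is not disclosed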
Target sequence (O14672 214-748 limits assumed): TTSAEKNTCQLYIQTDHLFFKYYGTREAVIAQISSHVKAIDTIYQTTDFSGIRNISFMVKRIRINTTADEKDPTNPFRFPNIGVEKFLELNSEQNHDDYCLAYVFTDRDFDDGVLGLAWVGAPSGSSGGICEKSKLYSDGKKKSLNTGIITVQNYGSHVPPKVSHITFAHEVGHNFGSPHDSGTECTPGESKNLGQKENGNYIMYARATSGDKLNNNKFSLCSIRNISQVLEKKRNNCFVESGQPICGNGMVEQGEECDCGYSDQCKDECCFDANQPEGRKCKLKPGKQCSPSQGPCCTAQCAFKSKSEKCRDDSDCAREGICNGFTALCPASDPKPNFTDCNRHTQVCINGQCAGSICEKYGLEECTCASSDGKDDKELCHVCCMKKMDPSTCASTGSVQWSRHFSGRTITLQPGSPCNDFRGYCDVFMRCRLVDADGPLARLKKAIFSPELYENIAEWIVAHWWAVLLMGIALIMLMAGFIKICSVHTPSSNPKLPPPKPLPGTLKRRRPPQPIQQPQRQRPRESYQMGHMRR
KLK7 zymogen act: activators of human kallikrein-7 zymogen; P49862; purified proKLK7, EDANS-DABCYL substrate fluorescence; 100% is mature enzyme control, 0% vehicle; activation, % at 7 µM; 370,000 compounds, 0.9% hits;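 active means activation above the mean of all tested compounds plus 3 SD, computed per campaign excluding outliers beyond control limits, cut at about 13% in these data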
PLC-gamma1 inh: blocks human PLC-gamma1 enzyme activity. purified PLC-gamma1, fluorogenic substrate, fluorescence. inhibition, % at 12.2 µM. 370,000 compounds, 0.84% hits. AID 720700; in the data active means inhibition above about 9.5%
ADAM17 inh: ADAM17 inhibition, QFRET primary screen. P78536. recombinant ADAM17, EDANS/DABCYL FRET peptide cleavage. inhibition, % at 6.95 µM. 370,000 compounds, 0.83% hits. AID 720648;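 active means inhibition above the mean of compounds lying between control limits plus 3 SD, set per campaign, cut at about 8.5% in these data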;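 further: 0% = DMSO-only wells as the low control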
PLC-beta3 inh: inhibitors of human phospholipase C beta3 | Q01970 | Purified PLC-beta3, fluorogenic substrate, fluorescence | inhibition, % at 12.2 µM | 370,000 compounds, 0.18% hits;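 further: 0% = median of compound wells on plate and 100% = full blocker control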
PLCgamma1 ctr: PLC-gamma1 inhibition, counter-screen for PLC-beta3 hits | shares compounds with PLC-gamma1 inh | purified PLC-gamma1, fluorogenic substrate, fluorescence | inhibition, % at 12.3 µM | 3,300 compounds, 3.1% hits | AID 743258; in the data active means inhibition above about 9.5%
PLCbeta3 conf: human PLC-beta3 inhibition, confirmation; shares compounds with PLC-gamma1 inh; purified PLC-beta3, fluorogenic substrate fluorescence; inhibition, % at 12.3 µM; 3,300 compounds, 1% hits; AID 743261
* hit, by the source's call; i = inactive; . = no result given; ! = not active in a repeat. Unless noted, no stated cut-off is given here; in the data, active means inhibition above about 11%; inactive means the rest.

SMILES | ADAM10 inh | KLK7 zymogen act | PLC-gamma1 inh | ADAM17 inh | PLC-beta3 inh | PLCgamma1 ctr | PLCbeta3 conf
CCN1CCCC1CNC(=O)CCc1nc(-c2ccc(C)cc2)no1 (stereo unspecified) | 10 | -1 | 10* | 2 | 1 | 4 | -3
O=S(=O)(Cc1ccccc1Cl)Nc1ccccn1 | -55 | 2 | -11 | -16 | -15 | . | .
Cc1ccc(C(C)C)cc1NC(=O)Nc1ccc([N+](=O)[O-])cc1 | 9 | -1 | 5 | 0 | 12* | 5 | 10
O=C(Nc1ccccc1N1CCCCC1)c1ccc(-c2cccc(Cl)c2)o1 | 0 | 0 | 13* | -2 | 2 | -117 | -114
O=C(NC1CCCCC1)C(c1ccc2ncccc2c1)N(Cc1ccc2c(c1)OCO2)C(=O)c1cccs1 (stereo unspecified) | 4 | 0 | 9.6* | 2 | 0 | -6 | -2
COc1ccc(C(=O)c2c[nH]c(C(=O)NCc3cccnc3)c2)cc1 | 4 | 1 | 0 | -4 | -2 | . | .
CCOC(=O)C1(C)NC(c2cccs2)C2C(=O)N(c3ccc(C)cc3)C(=O)C21 (stereo unspecified) | 0 | 1 | 1 | -1 | 1 | . | .
C/C(=N\NC(=O)c1nnn(-c2nonc2N)c1CSc1ccc(C)cc1)c1cccs1 | -18 | -1 | 10* | 2 | 0 | -11 | -6
O=C(CCCN1C(=O)c2ccccc2C1=O)Nc1nccs1 | 6 | 1 | 14* | -4 | 2 | -3 | 1
CS(=O)(=O)NCC(c1ccco1)N1CCN(c2ccc(F)cc2)CC1 (stereo unspecified) | 3 | 0 | 2 | -4 | 2 | . | .
COCCCNCC1C(Oc2ccc(Cl)cc2)C(=O)N1c1ccccc1C (stereo unspecified) | -6 | 0 | 9.9* | 0 | -1 | -3 | -2
O=C(O)CCCNS(=O)(=O)c1ccccc1 | -7 | 0 | -3 | -5 | 0 | . | .
CCCCCCCCCC(=O)N/N=C/c1ccc(C)s1 | 16 | 0 | 10* | 7 | 4 | -8 | -7
O=c1c(-c2ccc(Cl)cc2)[n+]([O-])c2ccccc2n1O | -102 | -8 | -217 | -37 | -248 | . | .
Cc1cc(C)n2nc(SCC(=O)N3CCC(C(=O)O)CC3)nc2n1 | 5 | 0 | 9 | 3 | 11* | 3 | 2
Cc1ccc(S(=O)(=O)N2CCN(CC(=O)NC3CCCc4ccccc43)CC2)cc1C (stereo unspecified) | -3 | 0 | 11*! | 8 | 5 | -3 | 0
O=C(Nc1nccs1)c1cccc(N2C(=O)c3cccc4c([N+](=O)[O-])ccc(c34)C2=O)c1 | -4 | 0 | -101 | -4 | -109 | . | .
Cc1ccccc1C(=O)NNC(=O)C(=O)N1CCCCC1 | -5 | 0 | 10* | 4 | 3 | -6 | -3
Cc1cc(C)cc(NC(=O)C2(c3cccs3)CCOCC2)c1 | 1 | -1 | 9.8* | 0 | 3 | -8 | -12
N#Cc1ccc(S(=O)(=O)NC2CC2)cc1 | 5 | 0 | -1 | -6 | -10 | . | .
Cc1ccccc1-n1c(SC(C)C(N)=O)nnc1-c1cccnc1 (stereo unspecified) | -4 | 1 | 11* | 1 | 2 | -2 | 1
Cc1ccc(CNC(=O)c2ccc(Cn3nc(C)c(Cl)c3C)o2)cc1 | 8 | 0 | 4 | 7 | 1 | . | .
CCOC(=O)N1CCN(Cc2nc3cc(NC(=O)C(C)C)ccc3n2C)CC1 | 1 | -1 | 12* | 4 | -2 | -8 | -8
COc1ccc(CCn2c(=N)c(C(=O)NCCN3CCOCC3)cc3c(=O)n4cccc(C)c4nc32)cc1OC | -30 | 1 | -11 | -12 | -14 | . | .
CCN1C/C(=C\c2cccc([N+](=O)[O-])c2)C(=O)/C(=C/c2cccc([N+](=O)[O-])c2)C1 | 10 | 0 | 12* | 2 | 6 | 1 | 0
